In PubChem BioAssay (NCATS):
Unmarked numbers belong to inactive results. Results filed as inconclusive are left out. A call without a number means that no potency is given here. Active and inactive are the calls of the source. Calls follow the shape of the dose curve; as a rule, active = well fitted curve in the direction sought with a large enough effect; inconclusive = small, poorly fitted or top-dose-only effect, or another doubt; inactive = no such curve, though single readings can be large; an effect the other way counts as inactive or inconclusive.

Columns and labels:
[1] = target: Glutathione peroxidase 1 (Homo sapiens) (UniProt P07203); test: Primary qHTS Assay for Inhibitors of Recombinant Selenoprotein Glutathione Peroxidase 1 (GPX1) (AID 1845191); also: nearly all actives have a fitted effect of over 65% in size
In short: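 GR-coupled assay: compounds preincubated 30 min at room temperature with GPX1, then reaction started with CHP; final 10 nM GPX1, 1 mM GSH, 0.5 mM CHP, 0.5 mM NADPH, 100 nM GR, 0.01% BSA, pH 7.5 Tris buffer. NADPH fluorescence (340/450 nm) read at 0 and 15 min.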

[2] = target: Phospholipid hydroperoxide glutathione peroxidase GPX4 (Homo sapiens) (UniProt P36969); test: Primary qHTS Assay for Inhibitors of Recombinant Selenoprotein Glutathione Peroxidase 4 (GPX4) (AID 1845192); also: nearly all actives have a fitted effect of over 65% in size; as to activity change, negative = inhibition: series mostly up to about 50 µM
In short: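 GR-coupled assay: recombinant GPX4 preincubated 30 min with compound at room temperature; final 200 nM GPX4, 1 mM GSH, 0.5 mM cumene hydroperoxide, 0.5 mM NADPH, 100 nM GR, 0.01% BSA, pH 7.5 Tris. NADPH fluorescence (340/450 nm) read at 0 and 15 min.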

[3] = target: Luciferin 4-monooxygenase (Photinus pyralis) (UniProt P08659); test: Primary firefly luciferase (FLuc) qHTS assay for identification of artifact compounds. (AID 1845220); also: nearly all actives have a fitted effect of over 60% in size; as to activity change, negative = inhibition: series mostly up to about 54 µM
In short: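 Enzymatic FLuc inhibition assay: compounds pre-exposed to luciferin/ATP (10 uM each) for 15 min, then purified P. pyralis enzyme at 10 nM added. Read-out: luminescence at 5 min.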

[4] = Primary fluorescence-based thiol-reactive (MSTI) qHTS assay for identification of artifact compounds. (AID 1845221); also: nearly all actives have a fitted effect of over 65% in size; also: potency is read from the fitted curve at half-maximal effect;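 as to activity change, negative = thiol reactive: series mostly up to about 54 µM; thiol-reactive compounds lower the probe fluorescence signal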
In short: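 A multi-concentration qHTS design tested compounds against 4 uM MSTI, pH 7.4 phosphate-buffered saline. Plates were protected from light for 1 h at room temperature before imaging fluorescence.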

[5] = test system: Nanoluciferase (engineered Oplophorus gracilirostris luciferase); test: Primary Nanoluciferase (NLuc) qHTS assay for identification of artifact compounds. (AID 1845222);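 also: NLuc secreted into diluted conditioned medium of S16 cells; series mostly up to about 54 µM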
In short: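 S16 cell supernatant NLuc, 1:55; cpds qHTS; 15 min RT dark; Nano-Glo substrate 1:100, 5 min; luminescence; Hill fit of % inhibition.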

[6] = Primary redox qHTS assay for identification of artifact compounds. (AID 1845223)
In short: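 Amplex Red (25 uM) and HRP (250 mU/mL) in HBSS, with compounds for 15 min, then 250 uM DTT for 30 min, room temperature, dark. Fluorescence 525/598 nm read; normalized to DMSO and 10 uM DA3003; Hill fit.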

Glutathione peroxidase 1 (Homo sapiens), sequence (P07203 whole entry, looked up): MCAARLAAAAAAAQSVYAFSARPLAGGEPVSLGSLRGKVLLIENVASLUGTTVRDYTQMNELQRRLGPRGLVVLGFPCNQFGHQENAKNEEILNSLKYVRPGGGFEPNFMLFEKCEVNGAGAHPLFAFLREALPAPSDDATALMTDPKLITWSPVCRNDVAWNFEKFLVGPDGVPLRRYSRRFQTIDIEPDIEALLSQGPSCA
Phospholipid hydroperoxide glutathione peroxidase GPX4 (Homo sapiens), sequence (P36969 whole entry, looked up): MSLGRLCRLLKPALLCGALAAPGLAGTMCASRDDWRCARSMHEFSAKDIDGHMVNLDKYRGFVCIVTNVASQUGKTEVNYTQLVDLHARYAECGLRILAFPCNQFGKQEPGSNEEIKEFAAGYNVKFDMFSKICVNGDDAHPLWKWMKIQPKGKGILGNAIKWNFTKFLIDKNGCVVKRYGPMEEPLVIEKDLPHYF

| Compound | Potency [1] | Potency [2] | Potency [3] | Potency [4] | Potency [5] | Potency [6] | activity change, negative = inhibition [3] | activity change, negative = thiol reactive [4] | activity, negative = inhibition [5] | redox activity (% of DA3003) [6] |
| --- | --- | --- | --- | --- | --- | --- | --- | --- | --- | --- |
| Cc1cc(-c2cnc(N)c3c(-c4ccc5scnc5c4)csc23)n(C)n1 | inactive | inactive | inactive | inactive | inactive | inactive | – | – | – | – |
| Cc1cc(C)nc(SCC(=O)Nc2ncc(Cc3cccc4ccccc34)s2)n1 | inactive | inactive | inactive | inactive | inactive | inactive | – | – | – | – |
| CC1=C2C[C@@]3(C)C(CCC[C@@H]3C)C(O)C2OC1=O (stereo not given in full) | inactive | inactive | inactive | inactive | inactive | inactive | – | – | – | – |
| O=[N+]([O-])c1cn2c(n1)OC[C@@H](OCc1ccc(-c3ccc(OC(F)(F)F)cc3)nc1)C2 | inactive | inactive | inactive | inactive | inactive | inactive | – | – | – | – |
| C=C1C(=O)OC2/C=C(\C)CC3C=C(CC/C=C(\C)CCC12)C(=O)O3 (stereo not given) | inactive | inactive | inactive | inactive | inactive | inactive | – | – | – | – |
| CCOc1ccc(Cc2nc(-c3c(C)nc4ccccn34)cs2)cc1 | inactive | inactive | inactive | 1.68 µM (active) | inactive | inactive | – | – | – | – |
| Cc1ccc(S(=O)(=O)NCc2ccc(C(=O)NCCN(Cc3ccccc3)C(C)C)cc2)cc1 | inactive | inactive | inactive | inactive | inactive | inactive | – | – | – | – |
| C=C1C(=O)OC2CC(C)=C(C(C)CCCOC(C)=O)C(OC(=O)CC(C)CC)C12 (stereo not given) | inactive | inactive | inactive | inactive | inactive | inactive | – | – | – | – |
| C/C=C(\C)C(=O)O[C@H]1C=C(CO)C(=O)[C@H](OC(C)=O)[C@H]1C(C)C | inactive | inactive | inactive | inactive | inactive | inactive | – | – | – | – |
| CNC(=O)[C@@H](c1ccccc1)N1CCc2cc(OC)c(OC)cc2[C@@H]1CCc1ccc(C(F)(F)F)cc1 | inactive | inactive | inactive | inactive | inactive | inactive | – | – | – | – |
| CC1(C)CCC2(C(=O)OC3OC(COC4OC(CO)C(O)C(O)C4O)C(O)C(O)C3O)CCC3(C)C(=CCC4C5(C)CCC(OC6OCC(O)C(O)C6O)C(C)(C)C5CCC43C)C2C1O (stereo not given) | inactive | inactive | – | – | – | – | 0.58% [at 11.6 µM] | 122% [at 11.5 µM] | -1.73% [at 11.6 µM] | 18.7% [at 11.5 µM] |
| O=C(NCc1nc2ccccc2c(=O)n1-c1ccc(F)cc1)Nc1ccc(Cl)c(C(F)(F)F)c1 | inactive | inactive | inactive | inactive | inactive | inactive | – | – | – | – |
| O=C(NCCCN1CCC2(CC1)OCc1ccccc12)[C@H]1CCCN1Cc1ccccc1 | inactive | inactive | inactive | inactive | inactive | inactive | – | – | – | – |
| C=C1C(=O)O[C@@H]2C[C@H](C)[C@@H]3CC(=O)C(C)=C3C[C@H]12 | inactive | inactive | inactive | inactive | inactive | inactive | – | – | – | – |
| NC(=O)C1=CC2C3C=CC2C(OC3=O)O1 (stereo not given) | inactive | inactive | inactive | 15.8 µM (active) | inactive | inactive | – | – | – | – |
| COc1ccccc1N1CCN(CC[C@@](C)(C(=O)C2CCCCC2)c2ccccc2)CC1 | inactive | inactive | inactive | inactive | inactive | inactive | – | – | – | – |
| O=C(Nc1ccc(C(F)(F)F)cn1)N1CCN(c2ncccc2C(F)(F)F)CC1 | inactive | inactive | inactive | inactive | inactive | inactive | – | – | – | – |
| CC12CCC(OC3OC(CO)C(O)C(O)C3OC3OC(CO)C(O)C(O)C3O)CC1CCC1C2CCC2(C)/C(=C3/COC(=O)C3)CCC12O (stereo not given) | inactive | inactive | inactive | inactive | inactive | inactive | – | – | – | – |
| N[C@@H]1c2cccnc2[C@H](OC(=O)N2CCC(n3c(=O)[nH]c4ncccc43)CC2)CC[C@H]1c1cccc(F)c1F | inactive | inactive | inactive | inactive | inactive | inactive | – | – | – | – |
| COC(=O)C[C@H]1C(C)(C)[C@H](OC(=O)c2ccccc2)C2CC3=C4CC(=O)O[C@@H](c5ccoc5)[C@]4(C)CCC3[C@@]1(C)C2=O (stereo not given in full) | inactive | inactive | inactive | inactive | inactive | inactive | – | – | – | – |
| COc1cc(C(=O)NC(=S)Nc2cccc(NC(=O)c3ccccc3)c2)cc(OC)c1OC | inactive | inactive | inactive | inactive | inactive | inactive | – | – | – | – |
| C/C1=C\[C@@H](C)C[C@@H](C)[C@@H](Cc2cnco2)OC(=O)/C(C)=C/[C@@H](C)C[C@@H](C)[C@@H](Cc2cnco2)OC1=O | inactive | inactive | inactive | inactive | inactive | inactive | – | – | – | – |
| CCN1C(C)(C)CC(Oc2ccc(C(=O)Nc3ccc(NC(=O)Nc4cc(C(C)(C)C)on4)cc3)nc2)CC1(C)C | inactive | inactive | inactive | inactive | inactive | inactive | – | – | – | – |
| NS(=O)(=O)c1ccc(N2CCN(CC[C@@H]3OCCc4ccccc43)CC2)cc1 | inactive | inactive | inactive | inactive | inactive | inactive | – | – | – | – |
| CC(C)n1cnc2c(-c3cnc(N)nc3)nc(N3CCOCC3)nc21 | inactive | inactive | inactive | inactive | inactive | inactive | – | – | – | – |
